The text below walks through data of PubChem BioAssay AID1220 (Sanford-Burnham Center for Chemical Genomics, 2008).

Out of some 190,000 compounds screened, about 1,300 (0.68%) were called active. Rule as the data show it: active = inhibition above about 50%; inactive = the rest. The full list was thinned out, with actives kept by preference.

For the assay, the target named is Mannose-6-phosphate isomerase (Homo sapiens) (UniProt P34949). The assay is described as follows: human PMI inhibitors, high substrate, primary screen, biochemical, fluorescence intensity, high mannose 6-phosphate (AID 1220). The conditions noted are these: recombinant PMI enzyme, coupled fluorescence intensity; at 20 µM; stronger effect = higher value.
Chain of Mannose-6-phosphate isomerase (Homo sapiens) (P34949 whole entry, looked up): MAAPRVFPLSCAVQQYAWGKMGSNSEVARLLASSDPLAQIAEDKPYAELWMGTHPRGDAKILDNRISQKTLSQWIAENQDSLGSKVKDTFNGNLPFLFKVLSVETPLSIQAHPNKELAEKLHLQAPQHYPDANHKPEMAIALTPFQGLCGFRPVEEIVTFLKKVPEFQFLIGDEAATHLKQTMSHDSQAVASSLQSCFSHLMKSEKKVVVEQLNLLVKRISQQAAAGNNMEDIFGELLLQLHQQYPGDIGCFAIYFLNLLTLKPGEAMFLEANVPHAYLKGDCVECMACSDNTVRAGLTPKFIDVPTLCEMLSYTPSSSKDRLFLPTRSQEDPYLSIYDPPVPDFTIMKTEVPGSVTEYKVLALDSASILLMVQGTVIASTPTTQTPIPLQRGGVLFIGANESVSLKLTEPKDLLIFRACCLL
As for `CCOc1cc(C2C(C#N)=C(N)Oc3c2c(=O)oc2ccccc32)ccc1OC(=O)c1cccs1` (stereo not drawn), the inhibition – broadly, the drop in the measured response relative to a control, in per cent – was 2.8% (inactive).

Regarding `O=C(NC[P+](=O)O)OCc1ccccc1`, the inhibition was -7% (inactive).

As for `O=[N+]([O-])c1ccc(N2CCCCC2)c2ncccc12`, the inhibition is 72.6% (active).

Take `CN1CCN(c2ccc(F)cc2N)CC1`: the inhibition is -0.9% (inactive).

Take `CC(=O)c1ccc2c(c1)C1C(Cl)C(Sc3ccccc3[N+](=O)[O-])CC1C(c1ccccc1)N2` (stereo not drawn): the inhibition was -67.2% (inactive).

For the molecule `CC(=O)c1c(O)n(C)c(=S)n(-c2ccccc2)c1=O`, the inhibition was -1.3% (inactive).

Regarding `CCCCNC(=O)c1c(N)n(Cc2ccc3c(c2)OCO3)c2nc3ccccc3nc12`, the inhibition is 69.1% (active).

Take `CN1CCN(S(=O)(=O)c2cnc(Cl)c(Br)c2)CC1`: the inhibition is 10.5% (inactive).

Take `CC(=O)c1ccc2c(c1)C1C(Cl)C(Sc3ccccc3[N+](=O)[O-])CC1C(C(=O)O)N2` (stereo not drawn): the inhibition was -51.9% (inactive).

For the molecule `CN1CCN(c2c(C#N)c(C(F)(F)F)nn2C)CC1`, the inhibition is -13.8% (inactive).

On to `CCN(CC)c1ccc(N=Cc2c(O)n(CCC3=CCCCC3)c(=O)[nH]c2=O)cc1`, for which the inhibition is 58.1% (active).

Regarding `CCSc1cc(C2C(C#N)=C(N)Oc3n[nH]c(C)c32)c(C)o1` (stereo not drawn), the inhibition is -0.6% (inactive).

For the molecule `CCN(CC)C(=O)N[C@H]1C[C@@H]2c3cccc4[nH]cc(c34)C[C@H]2N(C)C1`, the inhibition is -0.8% (inactive).

Take `CCN(CC)P(=S)(c1c(C)nc2ccccn12)c1c(C)nc2ccccn12`: the inhibition was -6.3% (inactive).

Turning to `C=CCn1c(O)c(C(C)=Nc2cc(OC)ccc2OC)c(=O)[nH]c1=O`, the inhibition was 13% (inactive).

`COc1ccc(NP(=O)(Nc2ccc(OC)cc2)Oc2ccccc2)cc1`: the inhibition was -1.9% (inactive).

Regarding `Oc1ccc(/C=N/NP(=S)(c2ccccc2)c2ccccc2)c(O)c1O`, the inhibition is 52.2% (active).

For the molecule `Cc1ccnc(-n2c(-c3ccccc3)nc3ccccc3c2=O)c1`, the inhibition was 15.9% (inactive).

For `CCCC1(CCC)C(=O)NC(=Nc2ccc(C)cc2)NC1=O`, the inhibition is 2.5% (inactive).

Regarding `CN(C)[C@@H]1C(=O)C(C(N)=O)=C(O)[C@@]2(O)C(=O)C3=C(O)c4c(O)ccc(Cl)c4[C@@](C)(O)C3C[C@@H]12` (stereo partly drawn), the inhibition is 16.4% (inactive).

With `CCCCCCn1c(N)c(C(=O)NCCN2CCOCC2)c2nc3ccccc3nc21`, the inhibition was 23.2% (inactive).

For the molecule `O=[N+]([O-])c1ccc(C2C3C(c4ccccc4)=NC4(CCCC4)N32)cc1` (stereo not drawn), the inhibition is 9.1% (inactive).

For `COc1ccc(OC)c(N2C(=O)NC(=O)C3(Cc4cc(C)ccc4N(C)C3)C2=O)c1` (stereo not drawn), the inhibition is -2.8% (inactive).
